# Test results taken from the supplement of paper PMC7724964.
# T1: IRS1 157-267 IRS (domain begin residue: 157, domain end residue: 267), P35568
# T1 chain: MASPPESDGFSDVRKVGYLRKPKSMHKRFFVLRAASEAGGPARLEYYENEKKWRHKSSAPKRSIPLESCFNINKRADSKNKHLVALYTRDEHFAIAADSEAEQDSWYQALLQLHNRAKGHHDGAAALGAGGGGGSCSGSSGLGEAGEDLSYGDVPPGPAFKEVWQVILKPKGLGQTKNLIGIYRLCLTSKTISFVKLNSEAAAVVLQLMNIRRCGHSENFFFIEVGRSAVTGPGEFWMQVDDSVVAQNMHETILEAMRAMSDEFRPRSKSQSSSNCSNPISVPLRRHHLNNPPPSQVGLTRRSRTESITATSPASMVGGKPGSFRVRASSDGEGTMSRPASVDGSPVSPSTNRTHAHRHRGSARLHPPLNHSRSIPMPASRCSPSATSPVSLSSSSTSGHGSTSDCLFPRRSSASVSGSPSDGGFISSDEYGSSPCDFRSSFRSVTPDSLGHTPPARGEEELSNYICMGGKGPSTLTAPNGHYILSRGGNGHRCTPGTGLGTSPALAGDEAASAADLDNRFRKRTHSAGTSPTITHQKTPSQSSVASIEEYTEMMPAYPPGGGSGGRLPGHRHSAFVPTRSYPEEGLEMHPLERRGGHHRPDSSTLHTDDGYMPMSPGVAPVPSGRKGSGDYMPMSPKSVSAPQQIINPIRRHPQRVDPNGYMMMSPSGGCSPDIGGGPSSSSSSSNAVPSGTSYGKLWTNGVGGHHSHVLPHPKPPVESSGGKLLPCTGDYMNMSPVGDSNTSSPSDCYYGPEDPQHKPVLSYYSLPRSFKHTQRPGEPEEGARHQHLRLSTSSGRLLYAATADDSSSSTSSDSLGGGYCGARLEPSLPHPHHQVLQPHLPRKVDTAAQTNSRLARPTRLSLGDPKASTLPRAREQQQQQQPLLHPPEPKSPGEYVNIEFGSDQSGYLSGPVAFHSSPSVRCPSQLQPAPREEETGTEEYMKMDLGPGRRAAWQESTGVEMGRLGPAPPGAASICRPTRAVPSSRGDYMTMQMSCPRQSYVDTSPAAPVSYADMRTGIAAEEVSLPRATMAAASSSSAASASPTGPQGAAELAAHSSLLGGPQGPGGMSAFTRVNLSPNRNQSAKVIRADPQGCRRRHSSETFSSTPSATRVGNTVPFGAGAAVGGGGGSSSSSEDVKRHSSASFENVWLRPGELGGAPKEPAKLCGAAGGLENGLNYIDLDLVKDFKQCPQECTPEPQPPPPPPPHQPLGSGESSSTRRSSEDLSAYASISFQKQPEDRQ
# T2: LBR 1-67 LBR_tudor (domain begin residue: 1, domain end residue: 67), Q14739
# T2 chain: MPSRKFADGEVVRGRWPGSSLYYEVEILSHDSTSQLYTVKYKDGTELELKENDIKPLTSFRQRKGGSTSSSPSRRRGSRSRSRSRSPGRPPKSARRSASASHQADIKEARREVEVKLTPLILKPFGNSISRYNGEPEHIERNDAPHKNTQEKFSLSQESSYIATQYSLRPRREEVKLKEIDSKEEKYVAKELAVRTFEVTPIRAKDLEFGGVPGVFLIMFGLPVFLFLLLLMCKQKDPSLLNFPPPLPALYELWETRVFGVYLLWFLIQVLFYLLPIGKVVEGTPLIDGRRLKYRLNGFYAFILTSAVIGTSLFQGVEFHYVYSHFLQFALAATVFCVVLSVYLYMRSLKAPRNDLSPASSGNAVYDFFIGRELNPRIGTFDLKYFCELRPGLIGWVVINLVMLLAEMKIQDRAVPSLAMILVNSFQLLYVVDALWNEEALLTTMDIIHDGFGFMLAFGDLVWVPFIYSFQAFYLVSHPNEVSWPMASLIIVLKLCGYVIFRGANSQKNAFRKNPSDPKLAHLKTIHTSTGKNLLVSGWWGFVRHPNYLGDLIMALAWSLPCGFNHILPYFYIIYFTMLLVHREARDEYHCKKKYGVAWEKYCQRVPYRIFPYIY
# T3: LRP5 340-601 Ldl_recept_b (domain begin residue: 340, domain end residue: 601), O75197
# T3 chain: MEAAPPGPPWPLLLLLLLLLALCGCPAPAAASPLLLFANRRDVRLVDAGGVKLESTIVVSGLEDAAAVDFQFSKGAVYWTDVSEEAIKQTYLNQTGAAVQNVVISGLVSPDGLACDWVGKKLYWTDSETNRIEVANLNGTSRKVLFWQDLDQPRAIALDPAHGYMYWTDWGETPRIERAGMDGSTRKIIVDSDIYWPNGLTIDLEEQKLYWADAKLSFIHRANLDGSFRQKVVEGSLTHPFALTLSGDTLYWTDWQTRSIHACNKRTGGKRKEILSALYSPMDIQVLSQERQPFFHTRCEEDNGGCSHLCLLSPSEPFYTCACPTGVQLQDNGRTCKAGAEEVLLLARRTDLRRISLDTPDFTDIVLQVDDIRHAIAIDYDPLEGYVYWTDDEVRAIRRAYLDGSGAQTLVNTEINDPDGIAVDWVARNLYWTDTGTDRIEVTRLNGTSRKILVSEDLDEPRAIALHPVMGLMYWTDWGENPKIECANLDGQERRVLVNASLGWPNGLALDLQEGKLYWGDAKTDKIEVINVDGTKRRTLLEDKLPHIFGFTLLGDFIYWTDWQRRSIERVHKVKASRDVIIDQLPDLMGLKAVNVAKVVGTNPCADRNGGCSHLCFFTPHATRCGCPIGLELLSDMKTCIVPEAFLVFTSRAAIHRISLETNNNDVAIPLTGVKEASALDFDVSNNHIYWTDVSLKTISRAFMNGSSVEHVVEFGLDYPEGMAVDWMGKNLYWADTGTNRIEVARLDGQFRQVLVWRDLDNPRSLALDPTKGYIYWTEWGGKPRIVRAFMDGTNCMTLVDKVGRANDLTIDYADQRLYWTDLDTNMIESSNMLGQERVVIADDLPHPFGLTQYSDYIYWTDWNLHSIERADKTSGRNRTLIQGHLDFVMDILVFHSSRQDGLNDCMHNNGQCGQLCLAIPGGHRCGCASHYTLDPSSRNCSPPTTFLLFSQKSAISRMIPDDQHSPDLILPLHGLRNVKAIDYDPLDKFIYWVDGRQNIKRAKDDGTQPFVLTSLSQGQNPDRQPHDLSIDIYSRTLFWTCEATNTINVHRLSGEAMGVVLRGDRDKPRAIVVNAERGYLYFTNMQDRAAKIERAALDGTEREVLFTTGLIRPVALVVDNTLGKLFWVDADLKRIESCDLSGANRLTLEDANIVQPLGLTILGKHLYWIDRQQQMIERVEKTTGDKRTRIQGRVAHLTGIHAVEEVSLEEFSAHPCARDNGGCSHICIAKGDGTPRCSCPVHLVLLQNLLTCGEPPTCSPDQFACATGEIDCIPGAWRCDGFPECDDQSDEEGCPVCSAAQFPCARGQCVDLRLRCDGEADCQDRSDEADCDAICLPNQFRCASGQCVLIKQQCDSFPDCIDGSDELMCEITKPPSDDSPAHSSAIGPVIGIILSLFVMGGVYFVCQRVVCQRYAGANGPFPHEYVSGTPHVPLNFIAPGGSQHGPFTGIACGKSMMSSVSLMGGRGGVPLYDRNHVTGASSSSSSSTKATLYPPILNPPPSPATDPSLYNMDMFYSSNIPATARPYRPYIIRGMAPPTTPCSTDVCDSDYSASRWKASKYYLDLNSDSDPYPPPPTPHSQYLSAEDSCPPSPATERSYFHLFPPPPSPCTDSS
# B1: unnamed (peptide)
# chain: WSWPDLDVVQDMIVAE
# B2: unnamed (peptide)
# chain: VITMDQSQWDDVMFWL
# B3: unnamed (peptide)
# chain: WVETSTYPEWPAVFVF
# B4: unnamed (peptide)
# chain: LDWVSMFEDNSSQFSV
# B5: unnamed (peptide)
# chain: WIPADFQEWMELVAYD
# B6: unnamed (peptide)
# chain: WENIWDDMIEQIIIPQ
# B7: unnamed (peptide)
# chain: LDWMSMFDDYSSLFSV
# B8: unnamed (peptide)
# chain: SDMNWWEEWDFFLARE
# B9: unnamed (peptide)
# chain: PHEFQWALWPSGVFVF
# B10: unnamed (peptide)
# chain: TYYLDPFAWEYLQAEY
# B11: unnamed (peptide)
# chain: WGWDDIPALQEMKPTN
# B12: unnamed (peptide)
# chain: QWLEWISPEIDFTPME
# B13: unnamed (peptide)
# chain: EQWEIEWLEHFNTYWE
# B14: unnamed (peptide)
# chain: PYDNYRVVQIPWLFSD
# B15: unnamed (peptide)
# chain: PTLLLWQQIDQVMMKK
# B16: unnamed (peptide)
# chain: NYIEHMYDSMMYGSMT
# B17: unnamed (peptide)
# chain: DNAMVIWHSTTELYQH
# B18: unnamed (peptide)
# chain: TFSMHRDEFQMLLNMM
# B19: unnamed (peptide)
# chain: WAEELYHSTQWLGVTE
# B20: unnamed (peptide)
# chain: SGEWFKLPSFDEPRKG
# B21: unnamed (peptide)
# chain: YMEMVWDTIQIQPPQD
# B22: unnamed (peptide)
# chain: SIKGIYIDDVLRLIDQ
# B23: unnamed (peptide)
# chain: PFTAFFVMMEWVQVPK
# B24: unnamed (peptide)
# chain: MDMIWDQILPDQFLSK
# B25: unnamed (peptide)
# chain: YDFGPFMGVGAPSFQF
# B26: unnamed (peptide)
# chain: WQMWTPLGDLDQIYTF
# B27: unnamed (peptide)
# chain: EWSSNEWWDAYSAMTV
# B28: unnamed (peptide)
# chain: YGWETIWDTFPVDMPA
# B29: unnamed (peptide)
# chain: VEVDYFNSMYEAMSFM
# B30: unnamed (peptide)
# chain: YHWDNLLEPTIQTYMG
# Biological target: KDM6A 1-520 TPR_8 (domain begin residue: 1, domain end residue: 520), O15550
# Sequence (O15550 whole entry): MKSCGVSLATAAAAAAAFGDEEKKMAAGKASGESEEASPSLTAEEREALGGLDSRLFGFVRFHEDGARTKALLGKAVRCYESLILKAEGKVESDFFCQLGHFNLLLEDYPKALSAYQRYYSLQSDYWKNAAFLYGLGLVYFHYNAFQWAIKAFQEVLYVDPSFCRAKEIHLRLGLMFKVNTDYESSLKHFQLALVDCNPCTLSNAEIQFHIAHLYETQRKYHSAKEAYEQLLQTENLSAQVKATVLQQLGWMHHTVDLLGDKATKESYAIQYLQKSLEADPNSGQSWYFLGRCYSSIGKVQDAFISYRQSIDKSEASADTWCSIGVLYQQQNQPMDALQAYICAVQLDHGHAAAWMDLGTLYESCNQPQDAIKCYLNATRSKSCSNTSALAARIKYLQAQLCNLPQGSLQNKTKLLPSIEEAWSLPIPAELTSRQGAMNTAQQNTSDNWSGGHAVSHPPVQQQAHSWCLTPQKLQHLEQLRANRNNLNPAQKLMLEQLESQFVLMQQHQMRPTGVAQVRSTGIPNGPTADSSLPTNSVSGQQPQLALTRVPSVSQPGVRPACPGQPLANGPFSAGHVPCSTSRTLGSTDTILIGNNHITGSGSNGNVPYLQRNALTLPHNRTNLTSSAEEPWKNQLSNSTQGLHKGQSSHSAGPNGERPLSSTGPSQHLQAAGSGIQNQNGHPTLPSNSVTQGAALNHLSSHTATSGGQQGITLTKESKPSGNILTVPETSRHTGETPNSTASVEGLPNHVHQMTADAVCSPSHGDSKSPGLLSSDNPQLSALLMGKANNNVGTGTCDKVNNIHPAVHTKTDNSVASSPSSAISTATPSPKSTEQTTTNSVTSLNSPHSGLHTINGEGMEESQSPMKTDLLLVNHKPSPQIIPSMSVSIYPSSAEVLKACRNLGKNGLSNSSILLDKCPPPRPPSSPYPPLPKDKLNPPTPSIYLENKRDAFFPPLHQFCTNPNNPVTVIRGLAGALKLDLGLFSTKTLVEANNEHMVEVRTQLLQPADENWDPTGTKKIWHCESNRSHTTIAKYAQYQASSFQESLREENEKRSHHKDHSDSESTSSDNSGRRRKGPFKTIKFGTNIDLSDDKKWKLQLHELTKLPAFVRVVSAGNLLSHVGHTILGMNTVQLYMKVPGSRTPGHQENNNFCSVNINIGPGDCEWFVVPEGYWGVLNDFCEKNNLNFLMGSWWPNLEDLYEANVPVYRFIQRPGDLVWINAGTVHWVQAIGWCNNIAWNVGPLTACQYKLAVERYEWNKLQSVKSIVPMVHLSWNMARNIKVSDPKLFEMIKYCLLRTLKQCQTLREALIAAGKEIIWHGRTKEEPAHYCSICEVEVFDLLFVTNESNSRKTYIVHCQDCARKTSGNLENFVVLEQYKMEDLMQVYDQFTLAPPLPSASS
# Assay: phage ELISA signal ratio (GST-PRM binding over GST background); higher = stronger binding of peptide-phage to the PRM
# Summary of the method: (§1)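 Human peptide recognition domains were expressed in 96-well plates as fusions to the C-terminus of glutathione S-transferase (GST) and selected against an M13 phage library displaying randomized hexadecapeptides, cysteine-free and glycine-flanked, on the gene-8 major coat protein. Five selection rounds were run, and approximately 48 individual clones from rounds 4 and 5 were tested by phage ELISA. Each value is the ELISA signal on the GST-domain fusion divided by the signal on GST alone. Positive clones were sequenced.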
row,Binder,phage ELISA signal ratio
1,B1,5.09
2,B6,8.83
3,B11,7.16
4,B12,3.57
5,B16,8.78
6,B17,3.82
7,B19,5.83
8,B21,6.38
9,B24,6.37
10,B29,4.78
11,B30,7.69

# Biological target: HSPA9 438-651 HSP70 (domain begin residue: 438, domain end residue: 651), P38646
# Sequence (P38646 whole entry): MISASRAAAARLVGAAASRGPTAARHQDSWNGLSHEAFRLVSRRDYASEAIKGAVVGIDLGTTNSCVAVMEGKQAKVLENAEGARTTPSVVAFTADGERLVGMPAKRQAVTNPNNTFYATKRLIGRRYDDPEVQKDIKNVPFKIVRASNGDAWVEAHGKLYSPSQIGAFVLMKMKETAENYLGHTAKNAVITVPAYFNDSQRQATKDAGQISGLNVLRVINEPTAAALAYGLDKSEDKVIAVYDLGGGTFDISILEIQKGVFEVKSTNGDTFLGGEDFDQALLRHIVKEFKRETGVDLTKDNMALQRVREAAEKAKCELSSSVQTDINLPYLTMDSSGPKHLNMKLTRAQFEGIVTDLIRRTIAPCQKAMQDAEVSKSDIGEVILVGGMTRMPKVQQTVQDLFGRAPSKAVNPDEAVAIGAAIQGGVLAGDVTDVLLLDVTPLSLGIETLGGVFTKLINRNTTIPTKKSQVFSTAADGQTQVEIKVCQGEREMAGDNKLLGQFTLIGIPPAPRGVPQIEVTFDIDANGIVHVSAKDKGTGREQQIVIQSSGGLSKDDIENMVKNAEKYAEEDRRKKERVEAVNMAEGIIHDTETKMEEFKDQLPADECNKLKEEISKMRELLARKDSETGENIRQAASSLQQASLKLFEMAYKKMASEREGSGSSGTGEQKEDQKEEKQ
# Assay: as above
# Summary of the method: as §1
row,Binder,phage ELISA signal ratio
1,B2,27.3
2,B10,20.2
3,B15,20.8
4,B18,23.3

# Biological target: KPNB1 1-876 IBN_N+Arm (domain begin residue: 1, domain end residue: 876), Q14974
# Sequence (Q14974 whole entry): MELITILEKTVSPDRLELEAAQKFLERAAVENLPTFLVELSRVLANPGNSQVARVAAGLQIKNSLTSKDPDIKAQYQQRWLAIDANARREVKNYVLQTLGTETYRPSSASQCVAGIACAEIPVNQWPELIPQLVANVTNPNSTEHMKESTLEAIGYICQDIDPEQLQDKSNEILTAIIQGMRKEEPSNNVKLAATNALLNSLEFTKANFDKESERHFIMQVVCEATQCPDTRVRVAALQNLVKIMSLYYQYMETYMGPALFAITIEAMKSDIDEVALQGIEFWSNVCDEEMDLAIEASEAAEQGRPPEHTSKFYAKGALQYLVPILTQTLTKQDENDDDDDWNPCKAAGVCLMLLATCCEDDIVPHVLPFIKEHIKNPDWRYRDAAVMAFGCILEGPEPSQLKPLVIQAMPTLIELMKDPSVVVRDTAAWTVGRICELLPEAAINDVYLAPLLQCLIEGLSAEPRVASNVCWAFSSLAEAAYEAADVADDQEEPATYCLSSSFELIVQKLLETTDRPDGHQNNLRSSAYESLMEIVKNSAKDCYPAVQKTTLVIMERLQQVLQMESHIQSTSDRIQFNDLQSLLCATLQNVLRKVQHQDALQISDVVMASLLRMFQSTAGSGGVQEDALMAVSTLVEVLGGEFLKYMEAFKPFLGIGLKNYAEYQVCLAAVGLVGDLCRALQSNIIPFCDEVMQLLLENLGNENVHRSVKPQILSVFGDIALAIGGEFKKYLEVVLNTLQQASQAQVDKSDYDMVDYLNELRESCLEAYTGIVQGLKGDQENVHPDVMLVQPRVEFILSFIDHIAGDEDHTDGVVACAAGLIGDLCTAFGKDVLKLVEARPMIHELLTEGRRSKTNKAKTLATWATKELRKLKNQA
# Assay: as above
# Summary of the method: as §1
row,Binder,phage ELISA signal ratio
1,B3,16.3
2,B4,17.2
3,B7,16.8
4,B9,14
5,B25,9.88
6,B26,16.1

# Biological target: T1, IRS1 157-267 IRS (domain begin residue: …
# Assay: as above
# Summary of the method: as §1
row,Binder,phage ELISA signal ratio
1,B5,22.4
2,B8,15

# Biological target: KARS 71-214 tRNA_anti-codon (domain begin residue: 71, domain end residue: 214), Q15046
# Sequence (Q15046 whole entry, looked up, tested part not stated): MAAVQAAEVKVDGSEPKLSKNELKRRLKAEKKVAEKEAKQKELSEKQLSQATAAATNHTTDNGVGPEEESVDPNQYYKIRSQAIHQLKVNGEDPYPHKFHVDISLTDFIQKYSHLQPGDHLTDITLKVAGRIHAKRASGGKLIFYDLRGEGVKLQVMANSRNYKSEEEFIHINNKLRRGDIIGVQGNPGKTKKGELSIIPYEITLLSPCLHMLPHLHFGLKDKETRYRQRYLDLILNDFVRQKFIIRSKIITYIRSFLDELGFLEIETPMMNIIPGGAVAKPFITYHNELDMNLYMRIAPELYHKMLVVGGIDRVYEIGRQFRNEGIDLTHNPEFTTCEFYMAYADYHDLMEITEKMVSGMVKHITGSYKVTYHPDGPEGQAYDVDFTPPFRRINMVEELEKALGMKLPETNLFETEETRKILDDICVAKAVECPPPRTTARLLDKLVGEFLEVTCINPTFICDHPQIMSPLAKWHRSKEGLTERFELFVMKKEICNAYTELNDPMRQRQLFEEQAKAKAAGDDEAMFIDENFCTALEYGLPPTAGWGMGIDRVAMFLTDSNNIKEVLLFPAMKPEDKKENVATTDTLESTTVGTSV
# Assay: as above
# Summary of the method: as §1
row,Binder,phage ELISA signal ratio
1,B13,17.2

# Biological target: T2, LBR 1-67 LBR_tudor (domain begin …
# Assay: as above
# Summary of the method: as §1
row,Binder,phage ELISA signal ratio
1,B14,3.18
2,B23,2.52
3,B28,3.69

# Biological target: MAD2L1 2-205 HORMA (domain begin residue: 2, domain end residue: 205), Q13257
# Sequence (Q13257 whole entry): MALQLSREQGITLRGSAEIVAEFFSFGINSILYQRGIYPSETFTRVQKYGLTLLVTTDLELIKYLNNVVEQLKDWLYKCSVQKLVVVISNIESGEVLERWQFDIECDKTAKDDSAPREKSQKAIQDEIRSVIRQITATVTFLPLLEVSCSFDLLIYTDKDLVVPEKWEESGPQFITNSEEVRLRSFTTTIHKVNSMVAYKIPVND
# Assay: as above
# Summary of the method: as §1
row,Binder,phage ELISA signal ratio
1,B20,6.3

# Biological target: KMT2C 995-1055 PHD (domain begin residue: 995, domain end residue: 1055)
# Assay: as above
# Summary of the method: as §1
row,Binder,phage ELISA signal ratio
1,B22,6.63

# Biological target: T3, LRP5 340-601 Ldl_recept_b (domain begin …
# Assay: as above
# Summary of the method: as §1
row,Binder,phage ELISA signal ratio
1,B27,7.31
